Screens from PubChem.
USP28 block – blocks human USP28 ubiquitin-rhodamine cleavage. Q96RU2. purified USP28, Ub-rhodamine cleavage fluorescence, 30 min. AID 1645857. actives 3% (n = 47,000). inhibition, % at 25 µM
Target sequence (Q96RU2 whole entry, looked up): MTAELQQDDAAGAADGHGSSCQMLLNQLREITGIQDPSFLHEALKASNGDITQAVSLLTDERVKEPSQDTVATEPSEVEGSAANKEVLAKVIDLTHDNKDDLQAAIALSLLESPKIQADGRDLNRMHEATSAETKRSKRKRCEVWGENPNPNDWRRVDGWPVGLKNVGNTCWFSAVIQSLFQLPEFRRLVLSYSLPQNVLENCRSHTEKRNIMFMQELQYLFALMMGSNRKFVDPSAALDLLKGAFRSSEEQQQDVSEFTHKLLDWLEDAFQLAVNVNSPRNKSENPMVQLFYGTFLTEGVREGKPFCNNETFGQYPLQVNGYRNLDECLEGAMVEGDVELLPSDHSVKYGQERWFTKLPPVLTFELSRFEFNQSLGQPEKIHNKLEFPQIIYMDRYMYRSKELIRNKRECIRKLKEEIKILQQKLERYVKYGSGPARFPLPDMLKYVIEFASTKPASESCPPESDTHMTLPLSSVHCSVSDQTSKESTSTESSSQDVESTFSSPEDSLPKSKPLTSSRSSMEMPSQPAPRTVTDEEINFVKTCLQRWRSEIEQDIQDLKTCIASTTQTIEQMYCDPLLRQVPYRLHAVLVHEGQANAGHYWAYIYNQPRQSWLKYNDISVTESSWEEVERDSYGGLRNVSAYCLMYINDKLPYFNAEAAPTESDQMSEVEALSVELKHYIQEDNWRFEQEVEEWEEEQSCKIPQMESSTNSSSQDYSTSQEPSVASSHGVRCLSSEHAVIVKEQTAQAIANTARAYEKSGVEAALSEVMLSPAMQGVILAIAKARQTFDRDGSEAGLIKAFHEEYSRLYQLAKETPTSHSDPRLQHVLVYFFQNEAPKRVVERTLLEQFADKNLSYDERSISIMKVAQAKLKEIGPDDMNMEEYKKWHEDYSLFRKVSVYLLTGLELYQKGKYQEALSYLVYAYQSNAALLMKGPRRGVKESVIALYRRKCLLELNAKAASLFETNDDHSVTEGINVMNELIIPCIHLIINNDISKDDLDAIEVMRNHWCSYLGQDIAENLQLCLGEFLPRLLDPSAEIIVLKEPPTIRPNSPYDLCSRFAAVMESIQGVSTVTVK
USP30 inh – blocks human USP30 ubiquitin-rhodamine cleavage. Q70CQ3. purified USP30, Ub-rhodamine cleavage fluorescence. inhibition, % at 25 µM. actives 5.3% (n = 47,000). AID 1645860
USP17 block – human USP17-like deubiquitinase inhibition | A8MUK1 | purified USP17, Ub-rhodamine cleavage fluorescence, 3 h | inhibition, % at 50 µM | actives 6.5% (n = 47,000)
Each line names hits and unclear results; the compound was inactive in the other large screens. A selection: hits, their analogues and other compounds. The true share with any hit is near 11%. Rule as the data show it: active = inhibition above about 30%; inactive = the rest.

CCOCCCn1c(SCC(=O)Nc2ccccc2C(F)(F)F)nc2ccccc2c1=O	USP30 inh 55.4, USP17 block 44.1
Cc1ccc(C(=O)c2cn(CC(=O)Nc3ccc4c(c3)OCO4)c3ccccc3c2=O)cc1	USP30 inh 79.5, USP17 block 84.9
O=C(Cn1ccc2ccc(Br)cc21)NCc1ccc2c(c1)OCO2	none
c1ccc(Cc2nn3c(-c4ccncc4)nnc3c3ccccc23)cc1	USP30 inh 36.0, USP17 block 48.8
CCn1ccc2c(cc(C(=O)Nc3ccccc3F)n2C)c1=O	USP28 block 74
CCCCC/C=C/C1=C(CO)[C@@H](O)[C@H]2O[C@@]2(C/C=C(\C)C(=O)O)C1=O	none
CCC(Cc1ccccc1)NC(=O)c1cc2sc(Cl)cc2n1C (centres undefined)	none
CC1(C)O[C@@H](C2CCN(Cc3ccccn3)CC2)C2CC1C[C@H](O)[C@@]2(C)O (some centres undefined)	none
COc1ccc(-c2cn(-c3ccc(SC(F)F)cc3)c3[n+]2CCC3)cc1OC	USP30 inh 30.0
O=C(Cn1ccc2ccn(Cc3ccccc3)c2c1=O)Nc1ccccc1Cl	USP17 block 33.5
O=C(Nc1ccc(-c2csc(-c3ccccn3)n2)cc1)c1ccccc1	none
Cc1cc(NC(=O)c2ccc3c(=O)n4c(nc3c2)CCCCC4)no1	USP30 inh 31
COc1ccc(/C=C(/C#N)c2c[nH]c3ccccc23)cc1	none
CN1C(=O)COc2ccccc2C/C=C/C[C@@H]2[C@H]1CCCN2C(=O)CC1CCOCC1	none
COCCN1CCS(=O)(=O)c2c(F)c(N3CCCC3)nc(F)c21	none
O=C1COc2ccccc2C/C=C/CC2(CCCN(C(=O)c3ncccc3O)C2)CN1 (centres undefined)	none
Cc1c(-c2noc(-c3cccnc3)n2)nnn1-c1ccccc1	none
Cc1ccc(-n2nc(C)c(/C=C(\C#N)c3nc4ccccc4[nH]3)c2C)cc1C	none
COc1ccc(-c2nn(-c3ccccc3)c3[nH]c(=O)c(CNc4ccc5c(c4)OCCO5)cc23)cc1OC	USP17 block 44
N#Cc1ccc(NC(=O)Nc2cccn(Cc3c(F)cccc3Cl)c2=O)cc1	USP28 block 41.3, USP17 block 78.0
COc1ccc(C(=O)Nc2ccc(C)c(N3CCCC3=O)c2)cc1	none
CCOC(=O)c1cc(-c2ccccc2)sc1NC(=O)c1cccc(Cl)c1	none
Cc1nc(C2CCCNC2)nc2c1CCCN2Cc1ccccn1 (centres undefined)	none
COc1ccccc1C(=O)NCc1csc(-c2ccccc2)n1	none
COc1ccc(CN2CCC([C@@H]3C[C@H](C(F)(F)F)n4ncnc4N3)CC2)cc1OC	none
CC1(C)CC(=O)C2=C(C1)Nc1ccccc1N(C(=O)c1ccccc1)C2c1ccc(-c2cccc([N+](=O)[O-])c2)o1 (centres undefined)	none
COc1ccc(NC(=O)Cc2ccc3ccccc3c2)c(OC)c1	none
O=S(=O)(Nc1cc(S(=O)(=O)N2CCCCC2)ccc1O)c1ccc2c(c1)OCCCO2	USP17 block 34.4
O=C(CSc1ncnc2ccccc12)NC1CCCC1	none
NC(=O)/C=C/c1ccccc1	none
O=C(NC1CCCC1)N1C[C@H](OCc2cccnc2)[C@H]2COC[C@H]21	none
Fc1cc(F)c2[nH]cc(-c3nnnn3-c3ccc4ccccc4c3)c2c1	USP28 block 45, USP30 inh 71 (no result: USP17 block)
O=c1[nH]c2c(cc1CNc1ccc(Oc3ccccc3)cc1)c(-c1ccc(F)cc1)nn2-c1ccccc1	none
CCc1ccc(NC(=O)Cn2cnc(S(=O)(=O)N3CCCC3)c2)cc1	none
Cc1c(Cc2ccccc2)sc(NC(=O)c2ccc(Cl)cc2)c1C(N)=O	USP17 block 32.5
Cc1ccccc1NC(=O)C(C)n1c(=O)cc(-c2ccccc2)c2c(C)nn(C)c21 (centres undefined)	USP17 block 74
CC(C)c1nc(N2CCCC2=O)sc1C(=O)Nc1ccc(F)cc1	USP28 block 32
CC(C)c1ccc(NC(=O)CN2c3ccccc3S(=O)(=O)c3ccccc32)cc1	none
Fc1ccccc1-c1nc(-c2ccncc2)ncc1-c1nnnn1-c1ccccc1	none
Cc1cccc(-c2nnc(-c3cccc(S(=O)(=O)N4CCOCC4)c3)o2)c1	none
Fc1ccc(OCc2nc(-c3cccc(-c4ccn[nH]4)c3)no2)cc1	USP28 block 52, USP30 inh 39, USP17 block 80
Cc1cc(C)c(NC(=O)CSc2nnc(-c3cc(C)[nH]n3)n2N)c(C)c1	none
